# Calls of active or inactive are those of the source.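 How the source made its calls: active means at least 15% MAC1-positive differentiation at the top dose and half-maximal dose below 10 µM; inactive means the rest.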
# Experiment: MAC1 induction in normal CD34+ cells, SAR follow-up, cell-based, MAC1 flow cytometry, set 1 (AID 743198)
# Details: human CD34+ cells, 4 days; at 10 µM (top of the series)
row,SMILES,"MAC1+ differentiation, normalised"
1,O=C(CCNC(=O)c1ccc(Cl)cc1)N[C@H]1CCCc2ccccc21,4.01% (inactive)
2,O=C(CCNC(=O)c1ccc(OC(F)(F)F)cc1)N[C@@H]1CCCc2ccccc21,96.3%
3,O=C(O)c1cccnc1Nc1ccc(Cl)cc1,85%
4,O=C(CCCNC(=O)c1ccc(OC(F)(F)F)cc1)N[C@@H]1CCCc2ccccc21,2.93% (inactive)
5,O=C(CCNC(=O)c1ccc(Cl)cc1)NC1CCCc2ccccc21 (stereo not given),86.2%
6,O=C(CCNC(=O)c1ccc(Cl)c(Cl)c1)N[C@@H]1CCCc2ccccc21,96.1%
7,O=C(CCNC(=O)c1ccc2c(c1)OC(F)(F)O2)N[C@@H]1CCCc2ccccc21,90%
8,O=C(CCNC(=O)c1ccc(C(F)(F)F)cc1)N[C@@H]1CCCc2ccccc21,96%
9,O=C(CCNC(=O)c1ccc(Cl)cc1)N[C@@H]1CCCc2ccccc21,95.7%
10,O=C(CNC(=O)c1ccc(OC(F)(F)F)cc1)N[C@@H]1CCCc2ccccc21,2.98% (inactive)

# From PubChem BioAssay AID743198 (NMMLSC, 2013)
